# Measured values as given in the supplement of paper PMC3334620.
# The full ranking holds about 33,000 sequences; the median of “E-score (-0.5 to 0.5)” is about -0.012, and the highest 2% start at about 0.27. This excerpt belongs to a sample that is enriched for the highest values.
# Molecular target: T1, Vhr1 (UniProt P40522)
# T1 sequence: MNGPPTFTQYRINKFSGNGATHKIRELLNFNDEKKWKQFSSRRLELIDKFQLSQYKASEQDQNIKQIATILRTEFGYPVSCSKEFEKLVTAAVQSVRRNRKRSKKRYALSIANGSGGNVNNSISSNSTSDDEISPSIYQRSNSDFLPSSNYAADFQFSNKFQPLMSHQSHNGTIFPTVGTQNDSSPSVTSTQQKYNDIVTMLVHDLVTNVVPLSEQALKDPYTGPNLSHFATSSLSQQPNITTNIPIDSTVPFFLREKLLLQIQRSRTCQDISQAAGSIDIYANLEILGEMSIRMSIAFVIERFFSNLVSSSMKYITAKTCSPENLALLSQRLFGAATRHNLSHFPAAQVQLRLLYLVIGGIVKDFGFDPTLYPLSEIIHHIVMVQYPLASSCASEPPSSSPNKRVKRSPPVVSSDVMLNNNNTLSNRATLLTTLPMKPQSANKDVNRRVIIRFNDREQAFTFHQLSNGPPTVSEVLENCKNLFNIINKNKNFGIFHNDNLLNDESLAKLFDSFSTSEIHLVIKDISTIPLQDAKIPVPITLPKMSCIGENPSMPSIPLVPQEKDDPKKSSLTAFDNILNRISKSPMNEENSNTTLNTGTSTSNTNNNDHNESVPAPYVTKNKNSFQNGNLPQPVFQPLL
# Experiment: PBM E-score (8-mer binding enrichment) (E-score (-0.5 to 0.5)); higher = stronger / more preferred TF binding
# Conditions: protein concentration: 200 nM; construct: GST-full length
# Method in brief: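 Yeast transcription factors carrying a GST tag, as full-length proteins or DNA-binding domains, were produced by PURExpress in vitro transcription/translation. About 100-200 nM protein was applied to universal all-10-mer Agilent arrays, double-stranded by primer extension on fresh or once-stripped slides. Bound protein was detected with fluorescent anti-GST, and scans were normalised with masliner. The Universal PBM Analysis Suite gave each ungapped eight-base word, pooled with its reverse complement, an E-score, a modified Wilcoxon-Mann-Whitney statistic.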
row,Sequence,PBM E-score
1,ATTTTAGC,-0.141
2,CATCCATC,0.0866
3,TCGAATCA,0.253
4,CGCGACTC,0.449
5,AATAAAGC,-0.176
6,ACCATTAT,0.169
7,AGGGGCGG,0.348
8,CATGACGA,0.22
9,GAGTCGTA,0.405
10,AATCATCC,0.405
11,ATGTGGTG,0.227
12,GTGACTGA,0.384
13,CTGTCATA,0.0334
14,TACACACA,0.268
15,CCGTGCCG,-0.00022
16,AATAGGGC,-0.124
17,CTTGGCCA,-0.0546
18,CACACACG,0.272
19,GACGCAAC,-0.169
20,AATCATTC,0.251
21,CTTGAGGC,-0.174
22,ACGAGTAG,0.0242
23,ATGACTGC,0.41
24,CCGGAGTC,0.421

row,Sequence,PBM E-score
1,TGGTCTAA,-0.0689
2,ATGAGCCA,0.271
3,AGTTTTTC,-0.152
4,ACCCGCGA,0.144
5,GTACACAC,0.261
6,CCAGTCGC,0.13
7,AGTCCACT,-0.158
8,GTTAGTGA,0.0216
9,AACAGACA,0.285
10,GGTGGGAA,0.04
11,CTAGATGC,0.00921
12,AGACACAT,0.0642
13,CCCAACAG,-0.0293
14,AGGAGTAA,0.0927
15,AATCAGAC,0.201
16,ACCATGAA,0.276
17,CTCTGGAC,0.0126
18,CGGACTAA,0.102
19,ATTAGTCC,0.122
20,TCATATGA,0.381
21,ACGACTCT,0.261
22,ACGTTGAC,0.0527
23,GCACCCCA,0.151
24,CGCTGCCA,-0.0656

row,Sequence,PBM E-score
1,CCCCCTAC,-0.185
2,AGCACCAG,-0.0111
3,CACCGCCA,0.242
4,TAATCACA,0.222
5,CGGTAGAC,-0.00049
6,AGTCGACG,0.278
7,AGGTTGAA,-0.127
8,CGAAAGCA,-0.046
9,ACACACCC,0.198
10,AATACAGG,0.111
11,ACCATGAT,0.219
12,GACCAGAC,-0.141
13,ATGTCTCG,0.135
14,GACGTTAC,-0.062
15,GTCTTCAC,-0.058
16,GCTGTCCC,-0.206
17,GTCATCAC,0.229
18,CCTAAGCA,-0.108
19,TCGAGTAA,0.0538
20,GTGAATCA,0.394
21,CCTCGGCA,-0.129
22,GAGTCGGC,0.411
23,GTATATAC,0.0568
24,CAACATGG,0.0395

row,Sequence,PBM E-score
1,AGGGAGTG,0.042
2,CACTCCAC,0.0458
3,ATTGCCCA,-0.113
4,AAGTCATT,-0.0196
5,GACACACA,0.298
6,TACGTCAA,-0.139
7,AGGATCTC,-0.119
8,ACAGTCAG,0.228
9,AAGTGACA,0.0587
10,AGAATCAG,0.283
11,ACACACCA,0.282
12,CTACTCAA,0.113
13,CCCAACCC,0.118
14,CGTTAGTC,0.132
15,GGGAGTAA,0.0449
16,ATCTGTAC,0.0611
17,AGTATATC,0.0944
18,AGATCTTA,-0.0915
19,TGGACACA,0.0645
20,ACCGTTCA,-0.0238
21,GAGGCAAC,-0.172
22,GAGCACTA,0.0167
23,CATGTCTC,0.294
24,GTGAGCCA,0.355

row,Sequence,PBM E-score
1,CGTCATCC,0.0455
2,CCAATTCG,-0.173
3,ACCAGTCT,0.0104
4,GCTTAAAA,-0.0463
5,TAGTCACA,0.394
6,AATGATGA,0.163
7,ACGCTTAC,-0.205
8,TCGCAGCA,0.0961
9,ACTCCAGA,0.0505
10,GCATATGA,0.19
11,AGTGACGG,0.00494
12,ACGGCGAA,0.0608
13,GTACCCGA,-0.161
14,CCATATCG,0.245
15,CGTGACGC,-0.144
16,ATTACTCC,0.0722
17,GACTTGAA,-0.152
18,AAACCTAA,-0.0619
19,ATTGACTC,0.3
20,ACACTCCC,0.0331
21,CAATCATC,0.284
22,CCCCACTC,0.128
23,CTACTCAG,0.153
24,TAGGTTGA,0.0773

row,Sequence,PBM E-score
1,CTATTGGA,-0.0419
2,AGTCAACG,0.278
3,CCCAATCG,-0.00353
4,GAGACTGA,0.0631
5,CATCTGGA,0.0944
6,ACGATTAG,0.045
7,ATGACTGA,0.368
8,AATCAGGT,0.268
9,GTGTCTTA,0.0499
10,CTGACTGA,0.13
11,AACTGGGT,-0.041
12,AGTCAGAA,0.18
13,GCCGCCCA,0.128
14,ATAATCAT,0.389
15,CTATCATA,0.164
16,ACTCAGCC,0.151
17,CAGGAGTC,0.373
18,CCTGACGA,0.0859
19,ACCATGAG,0.0389
20,GCTCATAC,-0.135
21,CGTAATTA,-0.128
22,ATCACAGC,0.182
23,ACATGAGG,-0.0901
